Results on 29 compounds are retold here after PubChem BioAssay AID2238 (Southern Research Specialized Biocontainment Screening …, 2010).

Calls of active or inactive are those of the source. The rule behind the calls is not given here.

The nature of the test: antiviral protection of cells from WNV – synthesized analogs, SAR follow-up (AID 2238). To be noted: West Nile virus CPE inhibition in cells; max CPE inhibition: measured here: maximum CPE inhibition observed, at 40 µM, stronger effect = higher value unless noted; series mostly up to 40 µM; CPE inhibition: at the top concentration.
On to `Oc1ccccc1C(Nc1nccs1)c1ccc2cccnc2c1O` (stereo not drawn), for which the “CPE inhibition” value was 7.7% (inactive) and the max CPE inhibition is 8.25% [measured here: maximum CPE inhibition observed, at 5 µM, stronger effect = higher value].
For `O=[N+]([O-])c1ccc2c(c1)C(O)N1CCCC1=N2` (stereo not drawn), the “CPE inhibition” value is 1.83% (inactive) and the max CPE inhibition was found to be 1.83%.
With `COc1ccccc1NC(=O)CSc1nc2ccccc2c(=O)n1-c1ccc(F)cc1`, the “CPE inhibition” value is 0.47% (inactive) and the max CPE inhibition was 0.86% [measured here: maximum CPE inhibition observed, at 20 µM, stronger effect = higher value].
For `CCCN(C(=O)c1ccccc1Cl)c1nc(-c2ccc(OC)cc2)cs1`, the “CPE inhibition” value was 0.77% (inactive) and the max CPE inhibition came to 0.77%.
As to `O=c1c2cc(Br)ccc2nc2n1CC/C2=C/c1ccccc1`, the “CPE inhibition” value was 1.37% (inactive) and the max CPE inhibition is 1.37%.
`O=C(Nc1nc(-c2ccc(Cl)cc2)cs1)c1cccc(Cl)c1`: the “CPE inhibition” value is 0.85% (inactive) and the max CPE inhibition is 0.85%.
On to `O=C(CSc1nc2ccccc2c(=O)n1-c1ccc(F)cc1)Nc1cccc2ccccc12`, for which the max CPE inhibition came to 2.57% and the “CPE inhibition” value is 2.57% (inactive).
Consider `COc1ccc(-c2csc(N(C)C(=O)c3ccccc3Cl)n2)cc1`, for which the max CPE inhibition was 1.16% [measured here: maximum CPE inhibition observed, at 5 µM, stronger effect = higher value] and the “CPE inhibition” value was 0.97% (inactive).
Taken in the same sequence, the figures for `COc1ccc(-c2csc(N(CCCBr)C(=O)c3ccccc3Cl)n2)cc1` were 1.23% and 1.23% (inactive).
Taken in the same sequence, the figures for `COc1ccc(NC(=O)CSc2nc3ccccc3c(=O)n2-c2ccc(F)cc2)cc1` were 2.96% and 2.96% (inactive).
On to `CCOC(=O)C1(Cc2ccccc2C(F)(F)F)CCN(C2CCN(C(C)=O)CC2)CC1`, for which the “CPE inhibition” value is 0.62% [at 80 µM] (inactive) and the max CPE inhibition was 1.58% [measured here: maximum CPE inhibition observed, at 20 µM, stronger effect = higher value].
`O=C(Nc1nc(-c2ccc(Cl)cc2)cs1)c1ccc(Cl)cc1`: the max CPE inhibition is 0.79% and the “CPE inhibition” value is 0.62% (inactive).
As for `COc1ccc(-c2csc(NC(=O)c3ccc(Cl)cc3)n2)cc1`, the max CPE inhibition was found to be 6.01% and the “CPE inhibition” value is 5.35% (inactive).
Regarding `COc1cccc(NC(=O)CSc2nc3ccccc3c(=O)n2-c2ccc(F)cc2)c1`, the “CPE inhibition” value was 1.01% (inactive) and the max CPE inhibition is 1.33%.
For `O=c1c2cc(Cl)cc(Cl)c2nc2n1CCC2`, in that order: 0.93% (inactive) and 1.72%.
As to `COc1ccc(-c2csc(NC(=O)c3cccc(Cl)c3)n2)cc1`, the “CPE inhibition” value is 1.24% (inactive) and the max CPE inhibition worked out at 1.98%.
`CC1CC(C)CN(C(=O)CSc2nc3ccccc3c(=O)n2-c2ccc(F)cc2)C1` (stereo not drawn): the “CPE inhibition” value is 2.88% (inactive) and the max CPE inhibition amounted to 2.88%.
Take `CCN(CC)CCCNC(=S)N1CCN(c2nc(-c3ccc(F)cc3)cs2)CC1`: the “CPE inhibition” value was 6.51% [at 20 µM] (inactive) and the max CPE inhibition is 29.4% [measured here: maximum CPE inhibition observed, at 20 µM, stronger effect = higher value].
As for `O=c1c2cc([N+](=O)[O-])ccc2nc2n1CCC2`, the “CPE inhibition” value is -0.47% (inactive) and the max CPE inhibition was 0.23% [measured here: maximum CPE inhibition observed, at 1.25 µM, stronger effect = higher value].
`COc1cccc(C(NC(=O)c2ccccc2)c2ccc3cccnc3c2O)c1` (stereo not drawn): the max CPE inhibition is 5.83% [measured here: maximum CPE inhibition observed, at 5 µM, stronger effect = higher value] and the “CPE inhibition” value was -0.16% (inactive).
As to `COc1ccc(-c2csc(N(Cc3ccccc3)C(=O)c3ccccc3Cl)n2)cc1`, the max CPE inhibition was determined as 2.87% and the “CPE inhibition” value was 2.64% (inactive).
As to `O=C(CSc1nc2ccccc2c(=O)n1-c1ccc(F)cc1)Nc1ccc2c(c1)OCCO2`, the “CPE inhibition” value was 2.33% (inactive) and the max CPE inhibition is 2.5%.
For `Cc1ccc2nc3n(c(=O)c2c1)CCC3`, the “CPE inhibition” value was 1.5% (inactive) and the max CPE inhibition came out at 2.12%.
For the compound `O=C(Nc1nc(-c2ccccc2)cs1)c1ccccc1Cl`, the max CPE inhibition is 0.47% [measured here: maximum CPE inhibition observed, at 0.16 µM, stronger effect = higher value] and the “CPE inhibition” value was 0.31% (inactive).
With `Nc1ccc2nc3n(c(=O)c2c1)CCC3`, the “CPE inhibition” value was 1.56% (inactive) and the max CPE inhibition is 1.56%.
Take `Cc1cccc2c1-c1sc(C(=O)NCCCN3CCCC(C)C3)cc1CO2` (stereo not drawn): the “CPE inhibition” value was -1.09% (inactive) and the max CPE inhibition was 12.1% [measured here: maximum CPE inhibition observed, at 10 µM, stronger effect = higher value].
For `c1ccc2c(c1)CN1CCCC1=N2`, the “CPE inhibition” value was 1.94% [at 80 µM] (inactive) and the max CPE inhibition was 2.6% [measured here: maximum CPE inhibition observed, at 80 µM, stronger effect = higher value].
For `O=C(Nc1nc(-c2ccc(Cl)cc2)cs1)c1ccc(I)cc1`, in that order: 0.78% (inactive) and 0.78%.
Regarding `CC(=O)Nc1ccc2nc3n(c(=O)c2c1)CCC3`, the “CPE inhibition” value was 2.3% (inactive) and the max CPE inhibition stood at 2.33%.
